BaF3 tox – counter-screen for JAK2V617F inhibitors: parental Ba/F3 viability inhibitors; CellTiter-Glo ATP luminescence; inhibition, % at 5.6 µM; hit rate 1.1% among 220,000;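 active = inhibition above a per-campaign cutoff, the mean inhibition of all tested compounds plus 3 SD, cut at about 27% in these data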
FID counter – fluorescent intercalator displacement, NS3 helicase counter-screen. DNA fluorescent intercalator displacement, fluorescence. inhibition, % at 7.9 µM. hit rate 0.17% among 290,000. AID 1845; in the data active = inhibition above about 37%;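 note: higher means more ethidium bromide displaced from hairpin DNA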
GPR7 antagonist – human neuropeptides B/W receptor 1 antagonism. P48145. GPR7-expressing cells, fluorescence antagonist assay. inhibition, % at 4.4 µM. hit rate 1.1% among 290,000; in the data active = inhibition above about 16%, passing the limit was not always enough;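 note: cells stimulated with the agonist NPW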
Target sequence (P48145 whole entry, looked up): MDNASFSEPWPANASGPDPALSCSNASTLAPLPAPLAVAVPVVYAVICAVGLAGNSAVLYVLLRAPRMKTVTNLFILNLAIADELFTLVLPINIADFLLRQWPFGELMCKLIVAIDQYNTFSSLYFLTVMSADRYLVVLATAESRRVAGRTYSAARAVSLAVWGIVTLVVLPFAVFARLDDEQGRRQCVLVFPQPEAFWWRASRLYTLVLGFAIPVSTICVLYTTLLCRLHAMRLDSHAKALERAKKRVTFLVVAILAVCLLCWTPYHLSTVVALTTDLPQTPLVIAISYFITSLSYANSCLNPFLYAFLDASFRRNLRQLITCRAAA
KLF5 inhibitor – suppresses KLF5 promoter-driven expression | inhibition, % at 5 µM | DLD-1 KLF5 promoter-luciferase reporter, luminescence | hit rate 0.23% among 290,000;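 active = inhibition above a per-plate limit of that plate's mean compound inhibition plus 3 SD, cut at about 60% in these data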;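 note: higher means less KLF5 promoter-driven luciferase light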
IEC-6 cytotox – IEC-6 cytotoxicity, counter-screen for KLF5 inhibitors; luminescence viability; inhibition, % at 5 µM; hit rate 0.78% among 290,000; AID 1825
Ba/F3 V617F tox – reduce viability of Ba/F3 cells dependent on JAK2V617F; Ba/F3 EpoR-JAK2V617F viability, ATP luminescence; inhibition, % at 5.6 µM; hit rate 1.1% among 220,000; AID 1446;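 active = inhibition above the campaign mean plus 3 SD over all tested compounds, cut at about 24% in these data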;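 note: cytokine-independent growth of Ba/F3 cells driven by EpoR plus mutant JAK2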
GPR7 antag conf – confirmation of human GPR7 antagonists; shares compounds with GPR7 antagonist; GPR7-expressing cells, calcium fluorescence antagonist mode; inhibition, % at 4.4 µM; hit rate 52% among 2,400; AID 1952; in the data active = inhibition above about 24%;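 note: stimulated with the GPR7 agonist NPW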
MCHR1 antag – MCHR1 (human) antagonism in GPR7 counter-screen; shares compounds with GPR7 antagonist; MCHR1-expressing cells, fluorescence antagonist assay; inhibition, % at 4.4 µM; hit rate 62% among 2,400; AID 2148
Each line names hits and unclear results; the compound was inactive in the other large screens (follow-up assays come after a bar, where shown). Compounds with a hit are over-represented: about 2.6% of the library has one in this group of screens. Cut-off read from the data, not from the text of the source, unless noted: active = inhibition above about 22%; inactive = the rest.

COc1cc(/C=C(/C#N)C(=O)Nc2ccccc2)ccc1OCc1ccc(C(=O)O)cc1	none
CCCCNC(=NCc1cccc(C(F)(F)F)c1)Nc1ccccc1	GPR7 antagonist 44 (no result: BaF3 tox, Ba/F3 V617F tox) | GPR7 antag conf 49 | MCHR1 antag 31
CCOC(=O)N1CCN(C(=O)c2ccc(CSc3ccc(Cl)cc3)cc2)CC1	GPR7 antagonist 25 | GPR7 antag conf inactive | MCHR1 antag 49
CC(=O)c1ccc(NC(=O)c2ccccc2-c2ccccc2C(=O)O)cc1	GPR7 antagonist 27 (no result: BaF3 tox, Ba/F3 V617F tox) | GPR7 antag conf inactive | MCHR1 antag inactive
Cc1nc(C(=O)Nc2ccc(Cl)cc2)nn1-c1ccc([N+](=O)[O-])cc1	GPR7 antagonist 31 | GPR7 antag conf inactive | MCHR1 antag inactive
CCOc1ccc(C(=O)CSc2nnc(N)s2)cc1	none
O=C(Nc1ccccc1)Nc1cccc2ccccc12	GPR7 antagonist 37 | GPR7 antag conf inactive | MCHR1 antag 22
NS(=O)(=O)c1ccc(CCNCc2cc(Cl)ccc2OCc2ccccc2)cc1	GPR7 antagonist 27.8 (no result: BaF3 tox, Ba/F3 V617F tox) | GPR7 antag conf 27.5 | MCHR1 antag 56.9
CCOc1ccc(NC(=O)c2cc3ccccc3cc2O)cc1	none
CC(C)CCCN1C(Nc2ccccc2)=NC[C@@H]1Cc1ccccc1	GPR7 antagonist 36 (no result: BaF3 tox, Ba/F3 V617F tox) | GPR7 antag conf 31 | MCHR1 antag 24
Cc1ccccc1NC(=O)c1cccc(C(=O)Nc2ccccc2C)n1	GPR7 antagonist 33 (no result: BaF3 tox, Ba/F3 V617F tox) | GPR7 antag conf inactive | MCHR1 antag 37
O=C(Nc1csc([N+](=O)[O-])c1)Nc1ccccc1Cl	GPR7 antagonist 41 | GPR7 antag conf 51 | MCHR1 antag 62
NC(=O)C1CCN(C(=O)/C(=C/c2ccccc2)NC(=O)c2ccccc2)CC1	none (no result: BaF3 tox, Ba/F3 V617F tox)
COC(=O)CSc1ccc2nnc(-c3ccc(OC)c(OC)c3)n2n1	none
Cc1cc(C(=O)N2CCC(Cc3ccccc3)CC2)c(C)o1	GPR7 antagonist 28 (no result: BaF3 tox, Ba/F3 V617F tox) | GPR7 antag conf 27 | MCHR1 antag 33
COC(=O)C1=C(C)N(Cc2ccccc2)C(=NCc2cccc(C(F)(F)F)c2)N[C@H]1c1cccc(F)c1	GPR7 antagonist 38 (no result: BaF3 tox, Ba/F3 V617F tox) | GPR7 antag conf 70 | MCHR1 antag 71
C/C(=N/NC(=O)c1cccs1)c1cccc(NC(=O)C2CC2)c1	GPR7 antagonist 36 | GPR7 antag conf inactive | MCHR1 antag inactive
Cc1ccc2sc(N(CCCN(C)C)C(=O)c3ccc(Br)s3)nc2c1C	FID counter 46, GPR7 antagonist 41 | GPR7 antag conf 51 | MCHR1 antag 56
Cc1nc(N2CCC(C)CC2)c2c(C)c(C(=O)Nc3cccc(C(F)(F)F)c3)sc2n1	GPR7 antagonist 25 | GPR7 antag conf inactive | MCHR1 antag inactive
N#CC1=C(N)Oc2cc(N)ccc2C1c1ccc(F)cc1F (configuration not stated)	GPR7 antagonist 34 (no result: BaF3 tox, Ba/F3 V617F tox) | GPR7 antag conf inactive | MCHR1 antag inactive
CCC(=O)NC1=C(NC(C)c2ccccc2)C(=O)c2ccccc2C1=O (configuration not stated)	none
CCOc1ccccc1C1N(c2ccc(OC)cc2)C(=O)C2CCCN21 (configuration not stated)	none
COc1cc(S(=O)(=O)N2CCCC2)c(C)cc1C	none
CCN(CC)CCCN(C(=O)c1ccco1)c1nc(-c2ccc(Cl)cc2)cs1	GPR7 antagonist 24 (no result: BaF3 tox, Ba/F3 V617F tox) | GPR7 antag conf 31 | MCHR1 antag 38
CC(=O)Nc1cccc(NC(=O)Nc2cccc(F)c2)c1	none
O=C(C[n+]1ccc2ccccc2c1)c1ccccc1	none
Nn1c(Cc2ccc(F)cc2)n[nH]c1=S	none
CN(C)CCCN(C(=O)c1ccc2c(c1)OCCO2)c1nc2ccc(Cl)cc2s1	FID counter 40, GPR7 antagonist 51 (no result: BaF3 tox, Ba/F3 V617F tox) | GPR7 antag conf 61 | MCHR1 antag 46
CC(C)(C)NC(=O)NC(=O)CSc1nnc(COc2ccccc2Cl)o1	none
O=C1NC(=Nc2ccccc2)c2c1cccc2[N+](=O)[O-]	GPR7 antagonist 32 | GPR7 antag conf inactive | MCHR1 antag inactive
O=C(N=Nc1c(O)[nH]c2ccccc12)c1cc(-c2cccs2)[nH]n1	GPR7 antagonist 29 | GPR7 antag conf inactive | MCHR1 antag 29
O=[N+]([O-])c1ccc(Nc2ccccc2)nc1	none
Cc1ccc2nc(NCCC(=O)O)nc(-c3ccccc3)c2c1	none
Cc1ccc(NC(=O)CSc2ncnc3ccccc23)cc1S(=O)(=O)N1CCCCCC1	GPR7 antagonist 24 | GPR7 antag conf 53 | MCHR1 antag 71
O=C(Nc1cccnc1)Nc1cc(Cl)cc(Cl)c1	none
COCCCN1CCN(C2Cc3ccccc3Sc3ccc(Cl)cc32)CC1 (configuration not stated)	GPR7 antagonist 24 | GPR7 antag conf inactive | MCHR1 antag 34
CCN(CC)c1nc2c(c(=O)[nH]c(=O)n2C)n1Cc1ccccc1Cl	none (no result: BaF3 tox, Ba/F3 V617F tox)
COc1cc(/C=C(\C#N)c2nc3ccccc3o2)ccc1O	GPR7 antagonist 26.1 | GPR7 antag conf 35.6 | MCHR1 antag 46.4
Cc1ccc2c(c1)/C(=N/OS(=O)(=O)c1ccccc1)CCS2	none
COc1ccc(-c2n[nH]c(C(F)(F)F)c2-c2cc3ccccc3o2)c(O)c1	GPR7 antagonist 29 | GPR7 antag conf 32 | MCHR1 antag 71
CCC1=Nc2cc(C(=O)NCCN3CCCC3)ccc2Sc2ccccc21	none (no result: BaF3 tox, Ba/F3 V617F tox)
CCCCCC1CC(CC#CCN2CCOCC2)C(=O)O1 (configuration not stated)	none
COC(=O)c1cccc(NC(=O)Nc2ccc(Cl)cc2)c1	none
O=C(N/N=C/c1ccc(O)cc1)c1ccc(COc2cc(Cl)ccc2Cl)o1	GPR7 antagonist 53 | GPR7 antag conf 68 | MCHR1 antag 78
CC(C)[C@H](NC(N)=O)C(=O)Nc1ccc(F)c(Cl)c1	GPR7 antagonist 22 | GPR7 antag conf inactive | MCHR1 antag inactive
COc1ccccc1-n1cnnc1SCC(=O)N1CCN(C(=O)c2ccco2)CC1	none
CCN(CC)CCCNC(=O)c1cc2nc(-c3ccccc3)cc(C(F)(F)F)n2n1	none (no result: BaF3 tox, Ba/F3 V617F tox)
CCC(=O)Nc1ccc(C(=O)n2ccc(C)n2)cc1	none
COC(=O)CCC(=O)COc1ccccc1C#N	none
